These results are taken from PubChem BioAssay.

A short description of experiment [1]: E. coli DRC41 culture turbidity changes, primary screen, E. coli filamentation inducer project, strain DRC41, OD650, 48 h (AID 1152).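 Also: E. coli MC1000 strain DRC41 lacking acrAB efflux pump and sulA.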 Conditions: E. coli DRC41 (acrAB sulA), higher = more signal, called active from +8 up or from −8 down.
A short description of experiment [2]: small-molecule binders of probe aLefty1, primary screen, biochemical, small-molecule microarray, 635/667 nm fluorescence (AID 1153).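 Also: score merges spot fluorescence with signal-to-noise ratio from the scanned slide images.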 Particulars: higher = more signal.
A short description of experiment [3]: PSAC antagonists in infected red cells, primary screen, cell-based, P. falciparum Indochina, OD700, 1 h (AID 1154). Particulars: P. falciparum Indochina infected RBC osmotic lysis, higher = more signal, called active from +8 up or from −8 down.
The nature of experiment [4]: PSAC antagonists in infected red cells, primary screen, cell-based, P. falciparum Indochina, OD700, 2 h (AID 1155).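 Also: lysis reports solute entry through the parasite surface anion channel PSAC; channel blockers reduce lysis of infected cells.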 Conditions: P. falciparum Indochina infected erythrocytes, osmotic lysis OD700; higher = more signal, called active from +8 up or from −8 down.
The nature of experiment [5]: osmotic lysis modulators in infected erythrocytes, primary screen, PSAC antagonist project, cell-based, P. falciparum Indochina, OD700, 3 h (AID 1156). Particulars: higher = more signal, called active from +8 up or from −8 down.
Experiment [6] is described as follows: PSAC antagonists in infected red cells, primary screen, cell-based, P. falciparum Indochina, OD700, 18 h (AID 1157). Conditions: P. falciparum Indochina infected erythrocytes, osmotic lysis OD700, 18 h; higher = more signal, called active from +8 up or from −8 down.
The nature of experiment [7]: modulators of S6 phosphorylation in cells, primary screen, cell-based, A549, cytoblot, luminescence, serum-stimulated (AID 1158).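 Also: serum-stimulated A549 lung adenocarcinoma cells; signal is phosphorylated S6 detected by cytoblot immunostaining with HRP secondary.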 Particulars: A549 phospho-S6 cytoblot, 5 h, higher = more signal.
Experiment [8] has as its target NADPH oxidase 2 (Homo sapiens) (UniProt P04839). Description: NOX2-dependent H2O2 signal modulators, primary screen, NOX inhibitor project, cell-based, HEK293-NOX2, PMA-stimulated, Amplex Red fluorescence (AID 1159). Also: test concentration not given here. Particulars: 45 min, higher = more signal, called active from +8 up or from −8 down.
Experiment [9] concerns the target NADPH oxidase 4 (Homo sapiens) (UniProt Q9NPH5). Nature of the experiment: NOX4-dependent H2O2 signal modulators, primary screen, NOX inhibitor project, cell-based, HEK293-NOX4, tetracycline-induced, Amplex Red fluorescence (AID 1160). Conditions: 45 min, higher = more signal, called active from +8 up or from −8 down.
For experiment [10], the target named is NADPH oxidase 5 (Homo sapiens) (UniProt Q96PH1). Description: NOX5-dependent H2O2 signal modulators, primary screen, NOX inhibitor project, cell-based, HEK293-NOX5, Amplex Red fluorescence (AID 1161). Particulars: HEK293-NOX5, ionomycin, 45 min, higher = more signal.
Chain of NADPH oxidase 5 (Homo sapiens) (Q96PH1 whole entry, looked up): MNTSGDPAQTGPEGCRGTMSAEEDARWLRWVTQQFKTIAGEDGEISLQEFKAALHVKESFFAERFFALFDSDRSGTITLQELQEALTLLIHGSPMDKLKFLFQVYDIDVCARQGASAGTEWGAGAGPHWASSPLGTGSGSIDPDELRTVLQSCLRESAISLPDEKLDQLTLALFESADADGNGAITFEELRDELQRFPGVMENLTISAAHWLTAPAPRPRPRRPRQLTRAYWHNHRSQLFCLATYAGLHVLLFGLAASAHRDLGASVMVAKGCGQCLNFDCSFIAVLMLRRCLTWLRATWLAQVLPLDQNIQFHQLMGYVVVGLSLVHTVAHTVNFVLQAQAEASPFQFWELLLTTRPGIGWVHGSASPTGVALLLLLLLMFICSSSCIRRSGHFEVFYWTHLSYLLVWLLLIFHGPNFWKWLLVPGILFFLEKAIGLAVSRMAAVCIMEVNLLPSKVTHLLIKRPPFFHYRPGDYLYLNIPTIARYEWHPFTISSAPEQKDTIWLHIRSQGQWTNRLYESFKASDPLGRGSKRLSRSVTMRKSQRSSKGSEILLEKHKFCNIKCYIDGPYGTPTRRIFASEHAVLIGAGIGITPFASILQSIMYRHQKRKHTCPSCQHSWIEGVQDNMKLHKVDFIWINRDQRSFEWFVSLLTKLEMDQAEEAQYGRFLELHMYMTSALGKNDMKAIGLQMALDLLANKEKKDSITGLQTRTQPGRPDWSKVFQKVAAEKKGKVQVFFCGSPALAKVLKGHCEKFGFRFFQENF
Experiment [11] in a line: A549 cell viability effects, profiling panel, calcein-AM fluorescence, 48 h, basal (AID 1162). Also: test concentration not given here. Conditions: higher = more signal.
Experiment [12] can be described thus: adipocyte viability effects, profiling panel, cell-based, 3T3-L1 adipocytes, calcein-AM fluorescence, 48 h, basal (AID 1163). Also: test concentration not given here. Conditions: 3T3-L1 adipocytes viability, higher = more signal.
Experiment [13] in a line: HepG2 cell viability effects, profiling panel, calcein-AM fluorescence, 48 h, basal (AID 1164). Also: test concentration not given here. Particulars: higher = more signal.
Experiment [14] is described as follows: MM1S cell viability effects, profiling panel, calcein-AM fluorescence, 48 h, basal (AID 1165).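 Also: viability of MM1S multiple myeloma cells under basal unstimulated conditions; test concentration not given here.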 Particulars: higher = more signal.
A short description of experiment [15]: basal RPMI8226 viability, no added stimulus, profiling panel, cell-based, calcein-AM fluorescence, 48 h, PK04 Diversity Set (AID 1166).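 Also: cells grown under basal conditions without added stimulus; test concentration not given here.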 Particulars: RPMI8226 myeloma viability, higher = more signal.
The nature of experiment [16]: basal HepG2 mitochondrial membrane potential changes, profiling panel, cell-based, JC-1 fluorescence, 24 h, 100 nL compound (AID 1167). Also: test concentration not given here. Particulars: higher = more signal.
A short description of experiment [17]: basal 3T3-L1 adipocyte mitochondrial potential changes, profiling panel, cell-based, JC-1 fluorescence, 3T3-L1 adipocytes, 24 h, 100 nL compound (AID 1168). Also: test concentration not given here. Particulars: JC-1 mitochondrial fluorescence, higher = more signal, called active from +8 up or from −8 down.
Experiment [18] is described as follows: basal RPMI8226 mitochondrial membrane potential changes, profiling panel, cell-based, JC-1 fluorescence, 24 h, 100 nL compound (AID 1169). Also: test concentration not given here. Particulars: RPMI8226 myeloma, JC-1 mitochondrial potential fluorescence, higher = more signal.
Experiment [19] in a line: basal MM1S mitochondrial membrane potential changes, profiling panel, cell-based, JC-1 fluorescence, 24 h, 100 nL compound (AID 1170). Also: test concentration not given here. Conditions: higher = more signal.
Experiment [20] in a line: A549 lung cancer cell viability effects, profiling panel, resazurin fluorescence, 24 h, PK04 Diversity Set (AID 1171). Also: test concentration not given here. Conditions: higher = more signal, called active from +8 up or from −8 down. For orientation: Resazurin is reduced to fluorescent resorufin, in cell work by metabolically active cells.

Activity calls are given as the source filed them.

Chain of NADPH oxidase 4 (Homo sapiens) (Q9NPH5 whole entry, looked up): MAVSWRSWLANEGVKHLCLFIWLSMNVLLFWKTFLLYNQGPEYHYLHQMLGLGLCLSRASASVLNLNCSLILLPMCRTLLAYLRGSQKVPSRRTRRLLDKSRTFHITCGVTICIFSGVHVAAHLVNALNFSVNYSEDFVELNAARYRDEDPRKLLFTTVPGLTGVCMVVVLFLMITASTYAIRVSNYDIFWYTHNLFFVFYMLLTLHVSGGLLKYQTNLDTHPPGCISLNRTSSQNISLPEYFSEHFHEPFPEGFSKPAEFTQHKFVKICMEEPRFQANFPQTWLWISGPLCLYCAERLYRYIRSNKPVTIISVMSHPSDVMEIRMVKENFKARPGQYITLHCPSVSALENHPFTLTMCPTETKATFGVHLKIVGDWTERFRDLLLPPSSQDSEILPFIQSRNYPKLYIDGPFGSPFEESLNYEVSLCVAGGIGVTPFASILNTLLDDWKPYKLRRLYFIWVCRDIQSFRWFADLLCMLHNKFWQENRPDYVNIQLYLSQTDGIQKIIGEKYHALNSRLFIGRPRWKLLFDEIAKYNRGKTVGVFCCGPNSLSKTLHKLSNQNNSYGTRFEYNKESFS
Chain of NADPH oxidase 2 (Homo sapiens) (P04839 whole entry, looked up): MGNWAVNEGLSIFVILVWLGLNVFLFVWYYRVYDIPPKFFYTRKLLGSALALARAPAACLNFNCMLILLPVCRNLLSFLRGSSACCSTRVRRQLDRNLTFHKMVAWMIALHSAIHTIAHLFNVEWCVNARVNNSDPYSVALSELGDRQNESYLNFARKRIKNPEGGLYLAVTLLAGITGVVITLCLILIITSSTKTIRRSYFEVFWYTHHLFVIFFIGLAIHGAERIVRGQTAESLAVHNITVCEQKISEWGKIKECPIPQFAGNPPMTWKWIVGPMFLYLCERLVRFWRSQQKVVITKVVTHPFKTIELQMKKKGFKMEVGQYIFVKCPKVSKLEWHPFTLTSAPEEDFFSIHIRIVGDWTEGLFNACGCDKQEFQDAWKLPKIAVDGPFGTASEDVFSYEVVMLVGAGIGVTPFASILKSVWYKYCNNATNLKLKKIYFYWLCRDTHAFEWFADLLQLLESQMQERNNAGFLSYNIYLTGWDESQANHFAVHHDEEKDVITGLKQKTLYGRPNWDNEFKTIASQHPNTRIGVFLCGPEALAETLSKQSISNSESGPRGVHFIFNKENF

`CC(CCN1CCCc2nc(C)c(C)cc21)=NOC(C)CN1CCCCc2nc(C)c(C)cc21` (stereo not given): the z-score in experiment [1] is -0.702 (inactive); in experiment [3], 2.12 (inactive); in experiment [4] it was 0.193 (inactive); in experiment [5], 0.564 (inactive); in experiment [6], 0.415 (inactive); in experiment [7] it was -0.775. The z-score in experiment [8] is -0.397 (inactive); in experiment [9], -1.71 (inactive); in experiment [10], -0.496; in [11] it was -0.37; in [12], -0.219; in [13] it was -0.508. The z-score in experiment [14] was -0.675; in [15] it was -0.388; in [16] it was 1.83; in experiment [17] it was -1.86 (inactive); in experiment [18], 0.264; in experiment [19] it was 0.547. Moreover, the z-score in [20] was -0.0774 (inactive). In experiment [2], this molecule returned a composite z-score of 0.123.
Consider `CCOC(=O)[C@H](Cc1ccccc1)NC(=O)CCC1CC(OC(=O)NCc2cccc3ccccc23)CC2(CCCC(COC(=O)NCc3cccc(C(F)(F)F)c3)O2)O1` (stereo not given in full), for which the z-score is 0.263 (inactive) in experiment [1]; 18.5 (active) in experiment [3]; 2.83 (inactive) in experiment [4]; 0.654 (inactive) in experiment [5]; 0.493 (inactive) in experiment [6]; -0.283 in [7]. The z-score is 0.402 (inactive) in experiment [8]; 0.0385 (inactive) in [9]; -0.162 in experiment [10]; 1.84 in experiment [11]; -0.244 in experiment [12]; 1.14 in [13]. In addition, the z-score in experiment [14] was -0.709; in experiment [15], 0.607; in experiment [16] it was 3.94; in [17], 0.918 (inactive); in experiment [18] it was -0.284; in [19], -0.868. The z-score in experiment [20] was -0.106 (inactive). In experiment [2], this molecule displayed a composite z-score of -0.0984.
For the molecule `CCC=CCCC(OC(=O)c1ccc(Br)cc1)C1=CCCCC1=O` (stereo not given), the z-score was -0.686 (inactive) in experiment [1]; 3.4 (inactive) in experiment [3]; 0.626 (inactive) in experiment [4]; -0.0019 (inactive) in experiment [5]; -0.366 (inactive) in [6]; 0.86 in experiment [7]. Further, the z-score in [8] is -0.126 (inactive); in [9], -0.534 (inactive); in experiment [10] it was -3.12; in experiment [11], -0.211; in experiment [12], -0.648; in experiment [13], -0.805. Moreover, the z-score was -3.68 in experiment [14]; -3.51 in experiment [15]; -1.12 in [16]; -0.711 (inactive) in [17]; -0.449 in [18]; -1.97 in experiment [19]. Moreover, the z-score in [20] was 0.863 (inactive). In [2], this molecule gave a composite z-score of -0.3.
Regarding `CC(C)CON=C1[C@H]2CCn3c(=O)n(Cc4cc5c(cc4Cl)OCO5)c(=O)n3[C@H]2[C@H](O)[C@@H]2O[C@H]12`, the z-score in experiment [1] was -1.41 (inactive); in [3], 0.292 (inactive); in experiment [4] it was -1.05 (inactive); in experiment [5], 0.599 (inactive); in [6] it was -2.22 (inactive); in experiment [7] it was 0.261. For the same molecule, the z-score in experiment [8] is 0.42 (inactive); in experiment [9], 0.223 (inactive); in [10] it was -0.799; in experiment [11], -1.37; in experiment [12], 0.719; in experiment [13], -0.0623. Besides, the z-score is -0.053 in experiment [14]; -0.62 in experiment [15]; -0.0638 in experiment [16]; -0.443 (inactive) in experiment [17]; 0.207 in experiment [18]; -0.354 in experiment [19]. In experiment [20], the z-score was -0.647 (inactive). Also, in experiment [2], the composite z-score amounted to 0.0004.
As for `CCOC(=O)[C@H](CC(C)C)NC(=O)CCC1CC(OC(=O)NCc2cccc3ccccc23)CC2(CCCC(COC(=O)NCCC(C)C)O2)O1` (stereo not given in full), the z-score was -0.64 (inactive) in [1]; 22.7 (active) in experiment [3]; 6.81 (inactive) in [4]; -0.861 (inactive) in experiment [5]; 0.78 (inactive) in [6]; 2.49 in experiment [7]. In addition, the z-score is 0.902 (inactive) in [8]; 0.777 (inactive) in experiment [9]; 0.389 in experiment [10]; 2.25 in [11]; 0.944 in experiment [12]; 0.312 in experiment [13]. Besides, the z-score in experiment [14] is -3.2; in experiment [15] it was -1.05; in experiment [16] it was 0.162; in experiment [17], 0.199 (inactive); in experiment [18], -0.17; in experiment [19], -1.27. Also, in experiment [20], the z-score was 0.169 (inactive). This molecule returned a composite z-score in experiment [2] of 0.185.
With `COc1ccc(C#C[C@@H]2C=C[C@H](OC(C)=O)[C@@H](COC(C)=O)O2)cc1`, the z-score in experiment [1] was 0.381 (inactive); in experiment [3] it was 1.96 (inactive); in experiment [4], 0.141 (inactive); in experiment [5], -0.544 (inactive); in experiment [6], -0.0979 (inactive); in experiment [7], -0.394. The z-score in experiment [8] is 1.38 (inactive); in [9], 0.59 (inactive); in [10], 0.89; in [11] it was -0.142; in experiment [12] it was 0.49; in [13] it was 0.419. The z-score in [14] is -3.54; in [15], -2.65; in experiment [16] it was -1.52; in experiment [17], -0.197 (inactive); in [18], -0.437; in [19] it was -2.68. The z-score in experiment [20] was -0.0296 (inactive). Moreover, the composite z-score in experiment [2] is -0.193.
As to `CC(=O)OC[C@H]1O[C@@H](ON=C(C)CCN2CCCc3nc(C)c(C)cc32)[C@H](OC(C)=O)[C@@H](OC(C)=O)[C@@H]1OC(C)=O`, the z-score is -1.13 (inactive) in experiment [1]; -0.72 (inactive) in experiment [3]; 0.0956 (inactive) in experiment [4]; 1.01 (inactive) in experiment [5]; -1.18 (inactive) in experiment [6]; 0.649 in experiment [7]. The z-score in [8] is 0.502 (inactive); in experiment [9], -1.36 (inactive); in [10] it was -1.09; in [11], -0.984; in experiment [12] it was 0.191; in experiment [13] it was -0.563. Besides, the z-score is -1.05 in [14]; -2.45 in [15]; -0.0457 in experiment [16]; 0.553 (inactive) in [17]; -0.572 in [18]; -0.903 in [19]. The z-score in experiment [20] is 0.0264 (inactive). The composite z-score in experiment [2] was -0.115.
Turning to `CO[C@H]1COC(=O)CC=C[C@H](C)COC(=O)[C@@H](C)NC(=O)CC=C[C@@H]1C`, the z-score was -0.447 (inactive) in experiment [1]; -0.499 (inactive) in experiment [3]; -1.13 (inactive) in experiment [4]; 0.475 (inactive) in [5]; -2.08 (inactive) in [6]; 1.27 in [7]. Moreover, the z-score is 0.157 (inactive) in experiment [8]; 0.148 (inactive) in experiment [9]; -0.0359 in experiment [10]; -0.752 in experiment [11]; 0.197 in experiment [12]; -1.46 in [13]. For the same molecule, the z-score was 0.735 in [14]; -1.5 in experiment [15]; 0.187 in experiment [16]; -0.546 (inactive) in experiment [17]; -0.111 in [18]; -0.609 in experiment [19]. Also, the z-score in experiment [20] was 0.0702 (inactive). The same molecule showed a composite z-score in experiment [2] of 0.0669.
In the case of `COc1cccc([C@H]2Oc3ccc(OC)cc3C(=NO[C@H](C)c3cn([C@H](CO)Cc4ccccc4)nn3)[C@@H]2O)c1`, the z-score was 0.348 (inactive) in [1]; 1.38 (inactive) in experiment [3]; 0.0637 (inactive) in [4]; 0.151 (inactive) in experiment [5]; 0.22 (inactive) in experiment [6]; -0.16 in experiment [7]. The z-score in experiment [8] is -0.809 (inactive); in [9] it was 0.364 (inactive); in [10], -0.781; in [11], -0.16; in [12], 0.131; in experiment [13], -0.489. The z-score in [14] was -0.0922; in experiment [15] it was -0.719; in [16], -1.81; in experiment [17], -3.16 (inactive); in [18], -0.0494; in experiment [19] it was -0.252. Further, the z-score in [20] is 0.286 (inactive). The molecule further returned a composite z-score in experiment [2] of -0.142.
